# In ChEMBL document CHEMBL3988442, “University of Dundee, Small-Polar-MMV Screening Library” (2021):
# About 1,000 (1.4%) of roughly 69,000 compounds showed an effect of 50% or more. The list comes from a sample in which strong results are over-represented; it also holds similar structures and randomly drawn compounds.
# Test system: Leishmania donovani
# Experiment: Leishmania intramacrophage assay
# Assay type: functional, organism-based
# Design: scale not given: in the data most compounds retested in dose-response had high values
smiles,measurement,setting,value
Cc1ccc(Cl)cc1NCc1nc2n(n1)CCCCC2,Percent Effect,"30.3 µM, […]",5.268%
Cc1ccccc1NCc1nc2n(n1)CCCCC2,Percent Effect,"30.3 µM, […]",-2.813%
Cl.Cl.O=C(NCc1cncc2c1CCN(Cc1cccc(F)c1)C2)C1CC1,Percent Effect,"30 µM, 30.03 µM",-3.8%
CC(NC(=O)NCCn1ccnc1)c1nncn1C (configuration not stated),Percent Effect,"30.3 µM, […]",-59.34%
CCc1nc(NC(=O)NCCc2scnc2C)nn1C,Percent Effect,"30.3 µM, […]",-19.54%
CC1CCCN(Cc2csc(-c3ncccn3)n2)CC1 (configuration not stated),Percent Effect,"30 µM, 30.03 µM",43.73%
CCCC1CCCN(Cc2csc(-c3ncccn3)n2)CC1 (configuration not stated),Percent Effect,30 µM,77.24%
CCCC1CCCN(Cc2csc(-c3cnn(C)c3)n2)CC1 (configuration not stated),Percent Effect,"30 µM, 30.03 µM",-20.44%
CC(CN1CCC2(CC1)N=C(c1cccnc1)NC2=O)c1ccccc1 (configuration not stated),Percent Effect,"30.3 µM, […]",100.2%
CC1=NC2(CCN(CC(C)c3ccccc3)CC2)C(=O)N1 (configuration not stated),Percent Effect,"30.3 µM, […]",10.6%
O=C1NC(c2cccnc2)=NC12CCN(CCCc1ccccc1)CC2,Percent Effect,"30.3 µM, […]",-4.495%
Cc1nc(CN2CCCC(CCc3ccc(F)cc3F)C2)c[nH]1 (configuration not stated),Percent Effect,"30 µM, 30.03 µM",30.76%
Cc1nc(CN2CCCC(CCc3ccc(F)c(F)c3)C2)c[nH]1 (configuration not stated),Percent Effect,"30.3 µM, […]",65.39%
Cc1nc(CN2CCCC(CCc3c(F)cccc3F)C2)c[nH]1 (configuration not stated),Percent Effect,"30 µM, 30.03 µM",47.92%
COCC1CN(C(=O)Nc2cc(-n3cccc3)ccc2F)CCO1 (configuration not stated),Percent Effect,"30.3 µM, […]",7.734%
CNC(=O)CN1CCOC(c2cccc(N)n2)C1 (configuration not stated),Percent Effect,"30.3 µM, […]",18.21%
CN(Cc1nnc(C2CC2)n1C)C1CCN(Cc2nccn2C)C1 (configuration not stated),Percent Effect,30 µM,20.02%
O=C(NCCc1nncn1C1CC1)C1(Cc2ccccc2)CCC1,Percent Effect,"30.3 µM, […]",8.956%
CN(C)CCN(Cc1ccccn1)Cc1ccnn1C1CCCCO1.O=C(O)CC(O)(CC(=O)O)C(=O)O (configuration not stated),Percent Effect,"30.3 µM, […]",29.57%
COCCN(CC1CC1)c1nc(CCN)nc2sc(C)c(C)c12,Percent Effect,"30.3 µM, […]",77.93%
Cc1sc2nc(CCN)nc(N(CCN(C)C)CC3CCCO3)c2c1C (configuration not stated),Percent Effect,"30.3 µM, […]",38.72%
Cc1sc2nc(CCN)nc(N(C)CCCC3CCCO3)c2c1C (configuration not stated),Percent Effect,"30.3 µM, […]",63.54%
CCCSc1nn(CCN(C)C)c2nc3sc(C)c(CC)c3c(=O)n12,Percent Effect,"30.3 µM, […]",45.45%
CC(=O)N1CCc2c(nc(N(C)C)nc2N(C)CCCC2CCCO2)C1 (configuration not stated),Percent Effect,"30.3 µM, […]",-1.539%
CCN(CCN(C)C)c1nc(CCN)nc2sc(C)c(C)c12,Percent Effect,"30.3 µM, […]",54.95%
Cc1nn(C2CCS(=O)(=O)C2)c(O)c1Cc1ccccc1 (configuration not stated),Percent Effect,"30.3 µM, […]",20.59%
Cc1csc(CN(CC2CCCO2)C(=O)c2ccc(C)nc2C)n1 (configuration not stated),Percent Effect,"30.3 µM, […]",-39.1%
Cc1cc(=O)n(C)cc1NC(=O)Cc1cccc(Cl)c1,Percent Effect,"30.3 µM, […]",-5.155%
CCOCC1CN(CC2CC2)Cc2nn(CC3CC3)cc21.O=C(O)C(F)(F)F (configuration not stated),Percent Effect,"30.3 µM, […]",-3.875%
CNC(=O)c1ccc(C2CN(C(=O)c3cnn(C)c3)CCO2)nc1 (configuration not stated),Percent Effect,"30.3 µM, […]",4.595%
CN(C)CCO[C@@H]1CC[C@H]2[C@H]1OCCN2C(=O)COc1ccccc1.O=C(O)C(F)(F)F,Percent Effect,"30 µM, 30.03 µM",28.35%
NS(=O)(=O)c1ccc(N2CCN(CCCc3cn[nH]c3)CC2)cc1,Percent Effect,"30.3 µM, […]",-5.312%
COc1ccc(S(=O)(=O)N2CCC[C@@H]3CN(C(=O)C4CC4)C[C@@H]32)cc1F,Percent Effect,"30.3 µM, […]",-21.4%
CCCc1ccc(OCCNCc2ccco2)c(OC)c1.Cl,Percent Effect,"30.3 µM, […]",65.86%
COc1cc(C(C)=O)ccc1OCCNCc1ccco1.Cl,Percent Effect,"30.3 µM, […]",31.62%
COc1cc(CNCc2ccco2)ccc1OCCO.Cl,Percent Effect,"30.3 µM, […]",36%
Cc1noc(CN(Cc2cccc(C#N)c2)Cc2ccco2)n1,Percent Effect,"30.3 µM, […]",-9.737%
O=C(c1cnccn1)N1CCN2C[C@H](OCC3CC3)C[C@H]2C1,Percent Effect,"30.3 µM, […]",-6.525%
Cc1cc(Cc2ccccc2)cc(C2CCCNC2)n1 (configuration not stated),Percent Effect,"30.3 µM, […]",19.14%
Cc1cc(Cc2cccc(C(F)(F)F)c2)cc(C2CCCNC2)n1 (configuration not stated),Percent Effect,"30.3 µM, […]",91.42%
Cc1cc(Cc2ccccc2F)cc(C2CCCNC2)n1 (configuration not stated),Percent Effect,"30.3 µM, […]",9.469%
Cc1cc(Cc2ccccc2C)cc(C2CCCNC2)n1 (configuration not stated),Percent Effect,"30.3 µM, […]",39.73%
Cc1cccc(Cc2cc(C)nc(C3CCCNC3)c2)c1 (configuration not stated),Percent Effect,"30.3 µM, […]",59.44%
Cc1cc(Cc2ccc(F)cc2)cc(C2CCCNC2)n1 (configuration not stated),Percent Effect,"30.3 µM, […]",22.51%
CC(O)CCN(C)C(=O)Nc1ccc(Br)cc1 (configuration not stated),Percent Effect,"30.3 µM, […]",-0.06572%
Cc1ccc(CNC(=O)CN2CCCC(Cn3cncn3)C2)cc1 (configuration not stated),Percent Effect,30 µM,15.14%
Nc1nc(N2CCCCCC2)ncc1C(=O)NCc1ccc(F)c(Cl)c1,Percent Effect,"30.3 µM, […]",1.039%
CC(CO)CSc1ncnc2[nH]ncc12 (configuration not stated),Percent Effect,"30.3 µM, […]",-17.01%
O=C(O)C(F)(F)F.O=C(O)C(F)(F)F.O=C1COC2(CCN(Cc3cccnc3)CC2)CN1,Percent Effect,"30.3 µM, […]",22.41%
CC(C)Nc1nc2c(c(NC3CC3)n1)CCN(C1CCOCC1)CC2,Percent Effect,"30.3 µM, […]",70.3%
Cc1nc2c(c(NC(C)C)n1)CCN(C1CCOCC1)CC2.O=C(O)C(F)(F)F,Percent Effect,"30.3 µM, […]",14.91%
CC(C)Nc1nc2c(c(NC3CC3)n1)CCN(C(=O)C1CCOC1)CC2 (configuration not stated),Percent Effect,"30.3 µM, […]",26.08%
